From PubChem BioAssay
Unmarked numbers belong to inactive results. The rule behind the calls is not given here.

Target: Pantothenate synthetase (Mycobacterium tuberculosis (strain ATCC 25618 / H37Rv)) (UniProt P9WIL5)
Test: Recombinant Mtb pantothenate synthetase (PanC) inhibitors, coupled enzyme, confirmatory (AID 375);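 note: 0% = full reaction with vehicle and 100% = no enzyme background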
Conditions: coupled enzyme assay; at 10 µM, active compounds read high

Sequence of Pantothenate synthetase (Mycobacterium tuberculosis (strain ATCC 25618 / H37Rv)) (P9WIL5 whole entry, looked up): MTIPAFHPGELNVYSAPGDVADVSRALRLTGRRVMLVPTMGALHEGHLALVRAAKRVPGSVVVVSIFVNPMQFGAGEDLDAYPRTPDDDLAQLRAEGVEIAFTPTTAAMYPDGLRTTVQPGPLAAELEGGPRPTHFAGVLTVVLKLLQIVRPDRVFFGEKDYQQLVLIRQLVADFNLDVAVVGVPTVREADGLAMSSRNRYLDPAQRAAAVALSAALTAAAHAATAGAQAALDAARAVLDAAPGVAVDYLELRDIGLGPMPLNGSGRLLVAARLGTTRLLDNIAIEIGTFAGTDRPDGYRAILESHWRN

Row | SMILES | inhibition
1 | CCCC(C(=O)NCc1ccco1)N(C(=O)CNS(=O)(=O)c1ccc(Cl)cc1)C1CCCC1 (configuration not stated) | 0%
2 | Cc1c(NS(=O)(=O)c2ccc3c(c2)n(C)c(=O)n3C)c(=O)n(-c2ccccc2)n1C | 2%
3 | CC1CCCCC1NC(=O)Cn1ncc2ccccc21 (configuration not stated) | 0%
4 | Cc1ccc(S(=O)(=O)n2nc(OC(=O)c3ccco3)cc2N)cc1 | 2%
5 | O=C(OCC(=O)N1CCc2ccccc21)C1=COCCO1 | 0%
6 | O=C(CCN1C(=O)c2ccccc2C1=O)OCN1C(=O)c2ccccc2C1=O | 5%
7 | Clc1ccccc1-c1nnc2sc(-c3ccccn3)nn12 | 0%
8 | Cc1cc(C)c(OCC(=O)Nc2cccc(O)c2)cc1C | 0%
9 | CCOC(=O)CSc1nn(C)c(=S)s1 | 6%
10 | CC1(C)CC(=O)C(C=NCCO)=C(O)C1 | 0%
11 | COc1cc(C(=O)Nc2cc(-c3ccccc3)[nH]n2)cc(OC)c1OC | 5%
12 | Cc1ccc(NC(=O)C2CCCN2C(=O)Oc2ccccc2)cc1 (configuration not stated) | 1%
13 | Cc1cc(C)n2nc(SCc3cc(=O)n4ccccc4n3)nc2n1 | 0%
14 | CCOc1ccc2c(c1)c1nnc(SCC(=O)N3CCC(C)CC3)nc1n2C | 1%
15 | COc1cccc(N(C(C)=O)c2nc(C)cc(C)c2C#N)c1 | 0%
16 | Cc1cc(-c2ccccc2)c2nncn2n1 | 3%
17 | COCCNC(=O)CC(NS(=O)(=O)c1ccc(NC(C)=O)cc1)C(C)C (configuration not stated) | 0%
18 | CCOc1ccccc1N(CC(=O)NC1CCCC1)C(=O)CCCC(=O)Nc1ccccn1 | 5%
19 | COc1ccccc1C(=O)Nc1ccc(N2CCN(S(C)(=O)=O)CC2)cc1 | 0%
20 | COc1ccc(N(CC(=O)Nc2ccc3c(c2)OCO3)S(=O)(=O)c2c(C)nn(C)c2C)cc1 | 0%
21 | COc1cc(-c2nc(S(=O)(=O)c3ccccc3)c(N3CCOCC3)o2)cc(OC)c1OC | 8%
22 | Cc1nn(C)c(C)c1NC(=O)CSc1nc(Cc2ccccc2)nc2c1cnn2-c1ccccc1 | 2%
23 | COc1ccc(-c2coc3cc(O)cc(O)c3c2=O)cc1 | 5%
24 | C=CCN1C(=O)C2(/C(=C(\O)c3ccc4c(c3)OCCO4)C(=O)C(=O)N2CCCOC)c2ccccc21 (configuration not stated) | 0%
25 | CC1CCN(c2c(NCc3ccc(C(=O)N4c5ccccc5CC4C)cc3)c(=O)c2=O)CC1 (configuration not stated) | 0%
26 | O=C(NCc1cccs1)C(Cc1ccccc1)NS(=O)(=O)c1cccs1 (configuration not stated) | 8%
27 | Cc1ccnc(NC(=O)CCC(=O)N(CC(=O)NC2CCCCC2)c2cccc(C)c2C)c1 | 0%
